Measurements as given in PubChem BioAssay.
Active and inactive are the calls of the source.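 Rule for the calls: active = compound that reduces growth-factor-driven endothelial tube area in a mixed cell culture, no cutoff stated; inactive = the rest.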

Assay: inhibition of endothelial tube formation, primary screen, imaging, VEGF stimulated, CD31 staining, tube area, NPC library (AID 1117340)
Conditions: VEGF-stimulated ADSC/ECFC co-culture, at 10 µM, stronger effect = higher value

Tube area decrease, inactive:
CN1CCN(c2cc3c(cc2F)c(=O)c(C(=O)O)cn3-c2ccc(F)cc2)CC1 -7.2%
C/C=C1\[C@H]2C=C(C)C[C@]1(N)c1ccc(=O)[nH]c1C2 0.1%
COc1ccccc1OCC(O)CO (stereo not drawn) -23.8%
CC1=C(C)C(=O)C(C(CCCCCC(=O)O)c2ccccc2)=C(C)C1=O (stereo not drawn) -6.8%
NS(=O)(=O)c1cc2c(cc1Cl)NC(C(Cl)Cl)NS2(=O)=O (stereo not drawn) -20.1%
C[C@@H]1CN(c2c(F)c(F)c3c(=O)c(C(=O)O)cn(C4CC4)c3c2F)C[C@H](C)N1 -17.5%
CCCc1ncc(C[n+]2ccccc2C)c(N)n1 6.7%
O=C(O)/C=C(\CC(=O)O)C(=O)O 5.8%
Cc1nc2n(c(=O)c1CCN1CCC(c3noc4cc(F)ccc34)CC1)CCC[C@H]2O 8.8%
NC(N)=NCCN1CCCCCCC1 3.7%
Cc1cc(=O)n(-c2ccccc2)n1C -3.4%
C[N+]1(C)[C@@H]2CC(OC(=O)[C@H](CO)c3ccccc3)C[C@H]1[C@@H]1O[C@@H]12 (stereo partly drawn) 5.6%
CC(C)NC[C@@H](O)COc1cccc2ccccc12 5.1%
Cc1c(C(=O)O)c(O)cc2c1C(=O)c1c(O)c([C@@H]3O[C@H](CO)[C@@H](O)[C@H](O)[C@H]3O)c(O)c(O)c1C2=O 24.4%
NC(CS)C(=O)O (stereo not drawn) 3.4%
Cc1nc(-c2ccc(OCC(C)C)c(C#N)c2)sc1C(=O)O -47.3%
Oc1cccc2[nH]ccc12 -3.7%
CCCCCCCCCCCCCCCCC(C(=O)O)C(O)(CC(=O)O)C(=O)O (stereo not drawn) -7.3%
C#CCN[C@@H]1CCc2ccccc21 3.2%
Cc1c[nH]c2ccccc12 5.5%
CC(=O)Oc1c(C)c(C)c2c(c1C)CC[C@@](C)(CCC[C@H](C)CCC[C@H](C)CCCC(C)C)O2 -15.2%

Tube area decrease, active:
O=C(O)c1ccccc1Nc1cccc(C(F)(F)F)c1 47.5%
CO[C@H]1C=CO[C@@]2(C)Oc3c(C)c(O)c4c(O)c(c(/C=N/N5CCN(C)CC5)c(O)c4c3C2=O)NC(=O)/C(C)=C\C=C[C@H](C)[C@H](O)[C@@H](C)[C@@H](O)[C@@H](C)[C@H](OC(C)=O)[C@@H]1C 48.6%
